An excerpt weighted towards active compounds, which were near 0.78% of everything screened.
SRC1 inh = inhibitors of human steroid receptor coactivator 1 (SRC1); AID 588354; HEK293 GAL4-SRC1 luciferase reporter, luminescence; Q15788; inhibition, % at 3.6 µM; 0.12% of 360,000 active;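 active = inhibition above the campaign mean plus 3 SD, with each screening campaign given its own cutoff, cut at about 60% in these data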
Target sequence (Q15788 whole entry, looked up, the tested form may be a part): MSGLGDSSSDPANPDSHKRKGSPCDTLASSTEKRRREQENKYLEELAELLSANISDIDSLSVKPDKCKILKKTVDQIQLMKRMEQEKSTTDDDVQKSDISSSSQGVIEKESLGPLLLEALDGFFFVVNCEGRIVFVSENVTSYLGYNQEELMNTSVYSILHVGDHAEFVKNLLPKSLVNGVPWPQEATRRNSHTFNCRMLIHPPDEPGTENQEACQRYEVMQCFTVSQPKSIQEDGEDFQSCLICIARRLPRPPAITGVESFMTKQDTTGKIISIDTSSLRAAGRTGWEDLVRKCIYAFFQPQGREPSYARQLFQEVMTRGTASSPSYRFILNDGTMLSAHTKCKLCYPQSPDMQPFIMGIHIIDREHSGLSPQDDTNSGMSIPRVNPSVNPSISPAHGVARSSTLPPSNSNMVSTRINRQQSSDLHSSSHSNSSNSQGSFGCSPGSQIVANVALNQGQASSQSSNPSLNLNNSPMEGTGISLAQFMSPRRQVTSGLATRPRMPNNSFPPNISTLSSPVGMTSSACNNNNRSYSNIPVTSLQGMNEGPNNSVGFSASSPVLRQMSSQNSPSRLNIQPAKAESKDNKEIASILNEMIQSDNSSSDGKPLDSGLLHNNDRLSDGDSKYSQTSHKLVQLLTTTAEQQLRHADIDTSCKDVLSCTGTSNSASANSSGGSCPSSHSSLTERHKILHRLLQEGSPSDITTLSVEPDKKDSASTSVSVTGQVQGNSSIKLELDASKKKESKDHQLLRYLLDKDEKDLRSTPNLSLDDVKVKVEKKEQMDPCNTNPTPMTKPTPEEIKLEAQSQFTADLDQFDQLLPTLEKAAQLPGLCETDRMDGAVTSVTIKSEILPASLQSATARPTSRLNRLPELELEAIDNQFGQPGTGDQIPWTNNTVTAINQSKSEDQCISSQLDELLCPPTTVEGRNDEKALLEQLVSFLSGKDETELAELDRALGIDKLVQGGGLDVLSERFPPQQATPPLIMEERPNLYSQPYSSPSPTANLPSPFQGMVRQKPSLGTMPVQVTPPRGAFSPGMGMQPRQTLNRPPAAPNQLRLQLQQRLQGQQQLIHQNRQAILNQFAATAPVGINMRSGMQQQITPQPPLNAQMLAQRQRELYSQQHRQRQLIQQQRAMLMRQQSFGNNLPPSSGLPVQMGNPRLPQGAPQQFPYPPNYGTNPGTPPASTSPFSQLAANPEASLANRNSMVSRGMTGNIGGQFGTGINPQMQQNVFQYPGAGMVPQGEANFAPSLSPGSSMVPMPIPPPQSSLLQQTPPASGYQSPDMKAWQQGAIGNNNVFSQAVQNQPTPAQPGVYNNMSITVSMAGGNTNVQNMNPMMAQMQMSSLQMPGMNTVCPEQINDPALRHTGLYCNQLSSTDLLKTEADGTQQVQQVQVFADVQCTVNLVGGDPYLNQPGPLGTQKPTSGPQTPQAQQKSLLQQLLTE
NR5A2 inv ag = suppresses constitutive activity of human LRH-1; 0.13% of 360,000 active; O00482; AID 602396; HEK293T StAR-luciferase reporter, LRH-1 transfected, 24 h; inhibition, % at 3.6 µM;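 active = inhibition above the mean inhibition of all tested compounds plus 3 SD, cut at about 73% in these data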
NCOA3 inh = human NCOA3 inhibition; HEK293 GAL4-SRC3 luciferase reporter, luminescence; 0.17% of 360,000 active; inhibition, % at 3.6 µM;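 active = inhibition above a per-campaign cutoff, the mean of all compounds plus 3 SD, cut at about 60% in these data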;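 also: higher means less SRC3-driven luciferase light from the GAL4 reporter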
LMP1 NFkB inh = inhibitors of Epstein-Barr LMP1-induced NF-kappaB reporter; 0.69% of 350,000 active; AID 504558; LMP1-induced NF-kappaB luciferase reporter cells, luminescence; inhibition, % at 12.5 µM; in the data active = inhibition above about 41%; inconclusive = no clear call, values can overlap the other calls
NCOA2 inhibitor = inhibits human steroid receptor coactivator 2 | inhibition, % at 9 µM | 0.17% of 370,000 active | AID 651957 | HEK293 GAL4-SRC2 luciferase reporter, luminescence;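 active = inhibition above the mean inhibition of all tested compounds plus 3 SD, set per campaign, cut at about 52% in these data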
Numbers stand for hits; – = inactive; ? = inconclusive; · = no result shown; ! = a repeat was not active.

SMILES	SRC1 inh	NR5A2 inv ag	NCOA3 inh	LMP1 NFkB inh	NCOA2 inhibitor
CN1CCN(C(=O)C2=C[C@@H](C(C)(C)C)C[C@@H](OCc3ccc(CO)cc3)O2)CC1	–	–	–	55	–
C[C@@H]1OCN(C)[C@H]2C[C@H]3c4[nH]c5cccc(-c6ccc7c(c6)OCO7)c5c4CCN3C[C@@H]12	·	·	·	·	–
Cc1cccc(NC(=O)/C=C/c2ccc([N+](=O)[O-])s2)c1	–	–	–	88.0	–
O=C(Cc1ccccc1[N+](=O)[O-])NCC1(c2cccc3c2OCO3)OCCO1	–	–	–	46	–
Cc1nc(C)n(C(C)CNC(=O)c2ccco2)n1 (configuration not stated)	–	–	–	44.6	–
O=c1c2ccccc2nc(/C=C/c2ccc([N+](=O)[O-])o2)n1CCCO	–	–	–	84	–
COC(=O)c1ccc2nc(-c3ccc(C)cc3)c(CC(C)(C)C)n2c1	·	·	·	·	–
Cc1cccc(NC(=O)C2CCN(c3ncccn3)CC2)c1C	·	·	·	·	–
COC(=O)c1cnn(-c2nc(OC)cc(OC)n2)c1C	–	–	–	–	–
COC(=O)[C@]12CCCCC=C1N(Cc1ccc(OC)cc1)C(=O)[C@@H]2CC(=O)N1CCSCC1	·	·	·	·	–
COc1ccc(-n2c(SCC(=O)Nc3cc(C)on3)nc3c(c2=O)SCC3)cc1OC	–	–	–	–	–
COc1ccc(S(=O)(=O)N2CCOCC2)cc1NC(=O)COC(=O)CCS(=O)(=O)c1ccc(C)cc1	–	–	–	67.8	–
Cn1cc(SCC(=O)NCC2CCCO2)c2ccccc21 (configuration not stated)	–	–	–	85	–
O=C(c1cccc(C(F)(F)F)c1)N1CC[C@H]2[C@H](CCCN2Cc2ccccc2)C1	·	·	·	·	–
CCc1ccc(CCNC(=O)OCCCN2CCC3(CCC(c4ccccc4)CC3)C2=O)cc1 (configuration not stated)	·	·	·	·	–
CC(=O)OCC(=O)NCC1CCN(C(=O)C(=O)c2cc3ccccc3o2)CC1	·	·	·	·	–
COC(=O)C1CCCN(C(=O)C2CCN(S(=O)(=O)c3ccccc3[N+](=O)[O-])CC2)C1 (configuration not stated)	·	·	·	·	–
C=C1C(=O)O[C@@H]2C[C@@H](C)[C@@H]3C=CC(=O)[C@@]3(C)[C@@H](OC(C)=O)[C@H]12	·	·	·	·	83
Cc1ccc(S(=O)(=O)NC2CCSC2=O)cc1C (configuration not stated)	–	–	–	69	–
COc1ccc(-n2c(SCC(=O)Nc3cc(C)on3)nc3c(c2=O)SCC3)cc1	–	–	–	83	–
COc1ccc(/C(CC2OC(=O)c3ccccc32)=N\NC(N)=O)cc1 (configuration not stated)	–	–	–	65	–
CC(C)NCC(O)COc1cccc2ccccc12 (configuration not stated)	–	–	–	52	–
CCc1ccc(S(=O)(=O)/N=C2\C=C(Nc3ccc(O)cc3)C(=O)c3ccccc32)cc1	88	90	89	90	·
C/C(=N\Nc1ccc2nncn2n1)c1ccco1	–	–	–	–	–
O=C(Nc1ccc([N+](=O)[O-])cc1)c1ccc(Cn2cc([N+](=O)[O-])cn2)cc1	–	78.3	–	–	–
SMILES	SRC1 inh	NR5A2 inv ag	NCOA3 inh	LMP1 NFkB inh	NCOA2 inhibitor
CC(C)C(=O)NC(c1ccc(Cl)cc1Cl)c1ccc2cccnc2c1O (configuration not stated)	–	83	–	?	–
O=c1[nH]c2cc(Cl)c(Br)cc2o1	–	–	–	68	–
CCCC(=O)C1=C(O)C(C(=O)OC)C(C)(C)CC1=Nc1ccc(C)cc1 (configuration not stated)	–	–	–	–	–
OCC(CCc1c[nH]c2ccccc12)c1c[nH]c2ccccc12 (configuration not stated)	·	·	·	·	–
CCN(CC)c1ccc(C(=O)NNC(=O)CCNC(=O)c2ccccc2)cc1	–	–	–	–	–
COC(=O)[C@]12C[C@H](CC(=O)NCc3ccccc3)C(=O)N(Cc3ccc4c(c3)OCO4)C1=C[C@H](C(C)C)O[C@@H]2C1CC1	·	·	·	·	–
CC1CN(S(=O)(=O)c2ccc(C(=O)NCCCn3ccnc3)cc2)CC(C)O1 (configuration not stated)	62.3	–	–	–	–
Cc1cc(NC(=O)c2ccc3c(c2)OCCO3)ccc1NC(=O)c1ccco1	–	–	–	–	–
COc1ccc2c(c1OC)C(=O)OC2C/C(=N\NC(N)=O)c1ccccc1 (configuration not stated)	–	–	–	–	–
Cc1ccc(NC(=O)Nc2nnc(CSCCOc3ccc(Cl)cc3)s2)cc1	–	–	–	–	–
COc1ccc(OC(=O)C(C)N2C(=O)c3ccccc3C2=O)cc1 (configuration not stated)	–	–	–	–	–
O=C(CCCN1C(=O)/C(=C/c2cccs2)SC1=S)NNC(=O)c1ccncc1	–	–	–	–	–
CCCOc1ccccc1OCC(=O)N1CCN(S(=O)(=O)c2ccc(Cl)cc2)CC1	–	–	–	–	–
O=C(Nc1cccc(Cl)c1)Nc1nnc(CSCCOc2ccc(Cl)cc2)s1	–	–	–	44	–
CCOc1ccc(-n2c(SCC(=O)Nc3cccc4ccccc34)nnc2-c2ccco2)cc1	·	·	·	·	–
COC(=O)C[C@@H]1CC[C@@H]2[C@@H](COc3ccc(NC(=O)Nc4cccc(Cl)c4)cc3C(=O)N2C)O1	·	·	·	·	–
COCCN(C(=O)CCC(=O)Nc1nccs1)C(C(=O)NC(C)(C)C)c1ccc(F)cc1 (configuration not stated)	–	–	–	–	–
O=c1[nH]c2cc(Cl)c(Cl)cc2o1	–	–	–	–	–
N#CCC[C@H]1CC[C@]2(CCCN(C(=O)c3ccco3)C2)O1	·	·	·	·	–
CCc1ccc(S(=O)(=O)/N=C2/C=C(Sc3ncn[nH]3)C(=O)c3ccccc32)cc1	83	95	88	–	·
COC(=O)[C@H](Cc1ccccc1)NC(=O)[C@H]1O[C@@H](n2cnc3c(=O)[nH]c(N)nc32)[C@H](O)[C@@H]1O	·	·	·	·	–
COCCCC/C(=N\OCCN)c1ccc(C(F)(F)F)cc1	–	–	–	68.3!	–
CCCCC(=O)NC(c1ccc(Cl)cc1Cl)c1ccc2cccnc2c1O (configuration not stated)	–	–	–	69	–
COc1ccc(C(=O)NCCNc2nc3cc(C)cc(C)c3cc2C#N)c(OC)c1	·	–	·	·	77
CC(=O)NC(c1ccco1)c1ccc2cccnc2c1O (configuration not stated)	–	–	–	–	·
CCOC(=O)[C@]12CCCCC/C=C\1N(CCc1ccc(Cl)cc1)C(=O)[C@H]2CC(=O)N1CCN(C(=O)C2CC2)CC1	·	·	·	·	–
NC(=O)c1cc([N+](=O)[O-])ccc1NCc1ccc(N)cc1	–	–	–	49	73
O=C(CN(CCc1ccccc1)S(=O)(=O)c1ccccc1)N1CCOCC1	·	·	·	·	–
